# Assay outcomes: PubChem BioAssay, National Center for Advancing Translational Sciences (NCATS)
# The list is not random: actives were taken first. Their share in the collection is about 3.3%.
# Vaccinia mCherry: qHTS for Stage-Specific Inhibitors of Vaccinia Orthopoxvirus: mCherry Reporter Primary qHTS; 310,000 tested, 0.63% active; Potency, µM (highest dose often 36.5 µM), actives largely listed as inhibitors; Vaccinia virus mCherry reporter infection, fluorescence; calls by dose curve; tested in A549 cells; note: nearly all actives have a fitted effect of over 35% in size
# HCV inhibitor: qHTS Assay for Inhibitors of Hepatitis C Virus (HCV); Huh7.5.1 HCVcc-Cre infection, luciferase reporter, 44 h; Potency, µM (highest dose often 41.8 µM), usual class: inhibitors; 340,000 tested, 3.4% active; active = well fitted inhibition curve with a large enough effect; inconclusive = small, poorly fitted or top-dose-only effect, or another doubt; inactive = no such curve, though single readings can be large or run the other way
#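 Seed cells (1,000/well) for 4 h; treat with compound and infect with HCVcc-Cre, moi about 0.5. Incubate 44 h, then detect luciferase activity.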
# Vaccinia Venus: qHTS for Stage-Specific Inhibitors of Vaccinia Orthopoxvirus: Venus Reporter Primary qHTS; Vaccinia virus Venus reporter expression, fluorescence; 330,000 tested, 0.46% active; Potency, µM (series often up to 36.5 µM), hits mostly inhibitors; AID 720580, 2013; calls by dose curve; tested in A549 cells; note: nearly all actives have a fitted effect of over 30% in size
# Numbers stand for hits; 0 = inactive; ? = inconclusive; - = no result given; [ ] = another dose, or the depositor's remark.
SMILES,Vaccinia mCherry,HCV inhibitor,Vaccinia Venus
COn1c(=O)c(-c2cccs2)[n+]([O-])c2ccccc21,0,?,0
Cn1c(SCc2cccc(Br)c2)nnc1-c1ccncc1,-,0,-
CCOC(=O)C1C(=O)CC(=O)C(C(=O)OCC)C1c1ccc(O)cc1 (stereo not drawn),0,-,0
CCN(CC)S(=O)(=O)c1cccc(C(=O)Nc2ccccc2C(=O)Nc2ccc(Cl)cc2)c1,0,-,0
O=C(CSc1ncnc2c1cnn2-c1ccccc1)NC1CCCC1,0,10µM,0
CCOc1ccc(-c2csc3ncnc(Nc4cccc(O)c4)c23)cc1,0,-,0
Cc1ccccc1NC(=O)NCC1CCN(c2ccc(S(=O)(=O)N3CCOCC3)cc2)CC1,0,35µM,0
COc1ccccc1C1C=C(c2ccc(Cl)cc2)Nc2nc(-c3ccc(Cl)cc3)nn21 (stereo not drawn),0[7.34 µM],-,0[7.34 µM]
CCC(C)N(CCNC(=O)c1ccc2c(c1)NC(=O)c1ccccc1S2)C1CCCCC1 (stereo not drawn),0,22µM,0
O=C(C=Cc1ccccc1)c1c[nH]c2ccccc2c1=O,?,11µM,0
O=C(CCCn1c(=O)c2sccc2n(Cc2ccc(Cl)cc2)c1=O)NCc1ccc2c(c1)OCO2,0,-,0
ON=C1c2ccccc2-c2ccc(Br)cc21,0,?,0
Cc1ccc(CNC(=O)CSc2nc3n[nH]c(C)c3c(=N)n2-c2ccccc2Cl)cc1,0,-,0
O=C(NCCc1nnc2n1CCN(Cc1cc3ccccc3o1)CC2)c1ccoc1,0,-,0
Cc1nn(-c2ccccc2)c(OC(=O)c2ccccc2)c1S(=O)(=O)c1ccccc1,0,-,0
COc1ccc(/C=N/NC(=O)c2ccc(N(C)S(=O)(=O)c3ccccc3)cc2)cc1,-,13µM,-
CCCOc1ccc(CN(C(=O)c2cc(=O)c3ccc(C)cc3o2)C2CCS(=O)(=O)C2)cc1 (stereo not drawn),0,-,0
CCCCC(CC)COC(=O)c1ccc(N(C)C)cc1 (stereo not drawn),0,?,0
O=C(COC(=O)/C=C/c1ccc(C(F)(F)F)cc1)NCc1ccco1,-,0,-
CCCCn1nc(NC(=O)CCC)c2cc3cc(OC)ccc3nc21,0,0,0
Cc1ccc2c(c1)N(C(=O)CCC(=O)Nc1ccccc1Br)CC(C)O2 (stereo not drawn),0,0,0
CCCn1c(=N)n(CC(=O)OCC)c2ccccc21,-,0,0
CCCn1c2ccccc2c2cnn(CC(=O)N3CCN(c4ccccc4)CC3)c(=O)c21,0,-,0
Cc1ccc(-n2nnnc2SCC(=O)Nc2cccc(NC(=O)c3ccco3)c2)cc1C,0,7.9µM,0
CCN(CC)S(=O)(=O)c1ccc(-c2nnc(SCc3nnc(-c4ccc(C)cc4)o3)o2)cc1,0.0011µM,0,?
SMILES,Vaccinia mCherry,HCV inhibitor,Vaccinia Venus
CN1CCN(S(=O)(=O)c2cccc(C(=O)Nc3ccccc3N3CCCC3)c2)CC1,0,0,0
Cc1ccc2c(c1)cc(CN(C)Cc1nc(C)cs1)c(=O)n2C,0,-,0
COC(=O)c1ccc(CSc2nc3c([nH]c4ccccc43)c(=O)n2-c2ccc(Cl)cc2)o1,0,-,0
CCC1(C2CCN(Cc3cccc4ccccc34)CC2)NC(=O)N(Cc2ccc3c(c2)OCO3)C1=O (stereo not drawn),0,-,0
CCN(CC)S(=O)(=O)c1ccc(-c2nnc(SCC(=O)N3CCOCC3)o2)cc1,2.51µM,0,3.55µM
CC(=O)c1ccccc1OCC(O)CN1CCN(C(c2ccccc2)c2ccccc2)CC1 (stereo not drawn),-,10µM,?
COc1ccc(-n2c(SCCC(C)C)nc3sc4c(c3c2=O)CC(C(C)C)OC4)cc1 (stereo not drawn),0,-,0
COc1cc(C(=O)NCC2CCCO2)ccc1OCc1ccccc1Cl (stereo not drawn),0,-,0
N[C@]1(C(=O)O)CC[C@@H](C(=O)O)C1 (racemic),0,-,0
CC(OC(=O)c1ccc(-c2ccc(O)cc2)cc1)C(=O)NC1CCCCC1C (stereo not drawn),0,13µM,0
CCCCC(=O)Oc1ccccc1C(=O)O,0,-,0
O=C(N/N=C/c1cccnc1)c1cccc(Cl)c1,0,0,0
Cc1ccc(S(=O)(=O)CC(CN2CCOCC2)N2CCOCC2)cc1 (stereo not drawn),0,0,0
CCC[C@@H](CN[C@@H](CNC)[C@H](C)CC)NCC1CCC(C(C)(C)C)CC1 (stereo partly drawn),?,7.9µM,13µM
CC(=NNC(=S)N1CCCCC1)c1ccccn1,4.5µM,-,10µM
CCN(CC)S(=O)(=O)c1cc(C(=O)Nc2ccc(Cl)cn2)ccc1C,-,15.8µM,?
CCC(C)NC(=O)c1ccc2nc(CCc3ccccc3)oc2c1 (stereo not drawn),0,-,0
